Among the data in PubChem BioAssay are inhibition and growth inhibition values, retold here.

Broadly, the inhibition is the drop in the measured response relative to a control, in per cent.

Unmarked numbers belong to inactive results. Active and inactive are the calls of the source. The rule behind the calls is not given here.

One test deals with L-lactate dehydrogenase (Plasmodium falciparum (isolate CDC / Honduras)) (UniProt Q27743). Kind of test: PfLDH activity inhibition – cell lysate, 3D7 strain, counter-screen for P. falciparum growth inhibition project (AID 2304).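 Note: 0% = vehicle and 100% = reference inhibitor.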 To be noted: P. falciparum 3D7 crude extract, LDH APAD/NBT absorbance; at 2 µM; hits give high values. On the technique in general: A counterscreen serves to expose hits that act by an unwanted route or on another target.
Sequence of L-lactate dehydrogenase (Plasmodium falciparum (isolate CDC / Honduras)) (Q27743 whole entry, looked up): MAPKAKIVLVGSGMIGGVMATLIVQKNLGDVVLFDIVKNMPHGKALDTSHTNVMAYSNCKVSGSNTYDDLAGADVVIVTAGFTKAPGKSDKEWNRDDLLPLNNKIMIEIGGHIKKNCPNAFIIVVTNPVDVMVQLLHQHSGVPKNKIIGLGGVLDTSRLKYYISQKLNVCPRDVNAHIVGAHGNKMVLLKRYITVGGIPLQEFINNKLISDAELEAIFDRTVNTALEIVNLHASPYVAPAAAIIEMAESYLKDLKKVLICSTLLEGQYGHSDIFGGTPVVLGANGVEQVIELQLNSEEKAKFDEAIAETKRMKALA
As to `CN(C)S(=O)(=O)n1ncc2c3c(N)nc(N)nc3ccc21`, the inhibition is -4%.

With `NC(N)=NC(=O)Nc1cc(F)c(Cl)c(Cl)c1`, the inhibition is 2%.

Turning to `Cc1nc(C)c(-c2ccc(Oc3ccc(OC(F)(F)F)cc3)cc2)c(OC(=O)c2ccccc2)c1Cl`, the inhibition was 2%.

As to `Nc1nc(N)c2c(Sc3ccc(F)cc3)cccc2n1`, the inhibition was 3%.

Consider `CN=C(N)c1ccc(NC(=O)C=Cc2ccc(C(=O)Nc3ccc(C(N)=NC)cc3)cc2)cc1`, for which the inhibition is 1%.

Take `CC(=O)Oc1c(Cl)c(C)nc(C)c1-c1ccc(Oc2ccc(Cl)cc2)cc1`: the inhibition was 0%.

Turning to `NC(N)=NC(=O)Nc1cc(Br)c(Cl)c(C(F)(F)F)c1`, the inhibition is 0%.

Consider `Cc1nc2nc(N)nc(N)c2c(C)c1Cc1ccc([N+](=O)[O-])cc1`, for which the inhibition was -1%.

`CN(C)S(=O)(=O)n1ccc2c3c(N)nc(N)nc3ccc21`: the inhibition is -4%.

With `NC(=NCC1CC1c1ccccc1)c1cccc(C(N)=NCC2CC2c2ccccc2)n1` (configuration not stated), the inhibition was 0%.

Consider `CCCN(c1ccc(O)c(CN2CCCCC2)c1)c1ccc([N+](=O)[O-])cn1`, for which the inhibition was 4%.

As to `CCc1ccc(Cc2cnc3nc(N)nc(N)c3c2C)cc1`, the inhibition is 0%.

For the compound `CCNCCCC(C)Nc1ccnc2cc(Cl)ccc12` (configuration not stated), the inhibition was 0%.

With `c1ccc(CN2CCN(CCCCNc3c4ccccc4nc4ccccc34)CC2)cc1`, the inhibition was -6%.

For the compound `Cc1nc2ccc(S(=O)(=O)Nc3ccc(C(=O)N[C@@H](CCC(=O)O)C(=O)O)cc3)cc2c(=O)[nH]1`, the inhibition was 7%.

Take `CC(C)(C)c1ccc(-c2nnc(N)nc2N)cc1`: the inhibition was -4%.

Regarding `CCC(=C(CC)c1ccc(O)c(CNC2CCCCC2)c1)c1ccc(O)c(CNC2CCCCC2)c1`, the inhibition is -1%.

Take `Cc1[nH]c(C)c(-c2ccc(Oc3ccc(Cl)cc3)cc2)c(=O)c1I`: the inhibition is 5%.

Take `Nc1nc(N)c2c3c(ccc2n1)NCCC3`: the inhibition is -3%.

On to `Cc1[nH]c(C)c(-c2ccc(Oc3ccc(Cl)cc3)c(Cl)c2)c(=O)c1Br`, for which the inhibition was -1%.

As to `CCN(CC)CCNc1cc(C)nc(/N=C(\N)Nc2ccc(Cl)cc2)n1`, the inhibition was 3%.

On to `CC(C)CNc1nc(N)nc2ccc3c(ccn3CC(C)C)c12`, for which the inhibition is -7%.

As for `CCNC(=O)CCc1cccc(Br)c1`, the inhibition is 6%.

Tested on in a further test: not listed separately
Briefly: inhibition of 3D7 malaria parasite growth – strain 3D7 (AID 2306).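 Note: 0% = DMSO wells and 100% = chloroquine plus artemisinin control wells.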 To be noted: P. falciparum 3D7 erythrocytic growth, LDH absorbance, 72 h; at 2 µM; hits give high values.
For `Nc1nc(N)c2c(Oc3ccc(Cl)c(Cl)c3)cccc2n1`, the growth inhibition was 95% (active).

Take `COc1ccc(OC)c(Cc2c(C)nc3nc(N)nc(N)c3c2C)c1`: the growth inhibition is 90% (active).

In the case of `CC(C)(C)c1ccc(-c2nc3c(ccc4nc(N)nc(N)c43)[nH]2)cc1`, the growth inhibition is 100% (active).

Turning to `CC(=O)Nc1ccc(OCCCCCOc2ccc(NC(C)=O)cc2Cl)c(Cl)c1`, the growth inhibition was 93% (active).

As to `CCOc1cc(Cc2cnc(N)nc2N)ccc1OC`, the growth inhibition was 88% (active).

Consider `CCCCNCc1ccc(OCc2cccc(COc3ccc(CNCCCC)cc3I)c2)c(I)c1`, for which the growth inhibition is 87% (active).

Consider `COc1cc(Cc2cnc(N)nc2N)cc(OCCCCc2ccc([N+](=O)[O-])cc2)c1OC`, for which the growth inhibition is 88% (active).

In the case of `CC(C)c1ccc2c(c1)C(=O)c1ccc(C(=O)O)cc1S2(=O)=O`, the growth inhibition was 93% (active).

For the compound `Nc1ncc(-c2ccc(S(=O)(=O)Nc3ccc(C(=O)N[C@@H](CCC(=O)O)C(=O)O)cc3)cc2)c(=O)[nH]1`, the growth inhibition was 99% (active).

`Cn1c(=N)cc(-c2cccc(I)c2)c2c(=O)[nH]c(N)nc21`: the growth inhibition was 89% (active).

Regarding `Nc1nc(N)c2c(ccc3c2ccn3Cc2ccc(Br)cc2)n1`, the growth inhibition is 101% (active).

As to `COc1ccc(OC)c(CC2c3ccc(Br)c(O)c3CCN2C)c1` (configuration not stated), the growth inhibition was 98% (active).

Take `Oc1cc2ccccc2cc1CNC1CCCCC1`: the growth inhibition is 98% (active).

With `COc1ccccc1-c1nc2c(ccc3nc(N)nc(N)c32)[nH]1`, the growth inhibition is 101% (active).

In the case of `Nc1nc(N)c2c(Oc3cc(Cl)c(Cl)c(Cl)c3)cccc2n1`, the growth inhibition was 101% (active).

Regarding `Cc1nc(C)c(-c2ccc(Oc3ccc(OC(F)(F)F)cc3)cc2)c(OC(=O)c2ccc(CN(C)C)cc2)c1Cl`, the growth inhibition was 98% (active).

Take `CN(C)S(=O)(=O)n1ncc2c3c(N)nc(N)nc3ccc21`: the growth inhibition is 96% (active).

Take `NC(N)=NC(=O)Nc1cc(F)c(Cl)c(Cl)c1`: the growth inhibition was 101% (active).

In the case of `Cc1nc(C)c(-c2ccc(Oc3ccc(OC(F)(F)F)cc3)cc2)c(OC(=O)c2ccccc2)c1Cl`, the growth inhibition was 97% (active).

On to `Nc1nc(N)c2c(Sc3ccc(F)cc3)cccc2n1`, for which the growth inhibition was 88% (active).

Turning to `CN=C(N)c1ccc(NC(=O)C=Cc2ccc(C(=O)Nc3ccc(C(N)=NC)cc3)cc2)cc1`, the growth inhibition is 97% (active).

Regarding `CC(=O)Oc1c(Cl)c(C)nc(C)c1-c1ccc(Oc2ccc(Cl)cc2)cc1`, the growth inhibition is 98% (active).

Consider `NC(N)=NC(=O)Nc1cc(Br)c(Cl)c(C(F)(F)F)c1`, for which the growth inhibition was 101% (active).

In the case of `Cc1nc2nc(N)nc(N)c2c(C)c1Cc1ccc([N+](=O)[O-])cc1`, the growth inhibition is 98% (active).

Turning to `CN(C)S(=O)(=O)n1ccc2c3c(N)nc(N)nc3ccc21`, the growth inhibition is 94% (active).

Regarding `NC(=NCC1CC1c1ccccc1)c1cccc(C(N)=NCC2CC2c2ccccc2)n1` (configuration not stated), the growth inhibition was 95% (active).

Consider `CCCN(c1ccc(O)c(CN2CCCCC2)c1)c1ccc([N+](=O)[O-])cn1`, for which the growth inhibition is 99% (active).

Consider `CCc1ccc(Cc2cnc3nc(N)nc(N)c3c2C)cc1`, for which the growth inhibition was 97% (active).

On to `CCNCCCC(C)Nc1ccnc2cc(Cl)ccc12` (configuration not stated), for which the growth inhibition is 100% (active).

For the compound `c1ccc(CN2CCN(CCCCNc3c4ccccc4nc4ccccc34)CC2)cc1`, the growth inhibition was 102% (active).

As for `Cc1nc2ccc(S(=O)(=O)Nc3ccc(C(=O)N[C@@H](CCC(=O)O)C(=O)O)cc3)cc2c(=O)[nH]1`, the growth inhibition is 94% (active).

Take `CC(C)(C)c1ccc(-c2nnc(N)nc2N)cc1`: the growth inhibition is 92% (active).

For `CCC(=C(CC)c1ccc(O)c(CNC2CCCCC2)c1)c1ccc(O)c(CNC2CCCCC2)c1`, the growth inhibition was 100% (active).

Consider `Cc1[nH]c(C)c(-c2ccc(Oc3ccc(Cl)cc3)cc2)c(=O)c1I`, for which the growth inhibition was 88% (active).

For the compound `Nc1nc(N)c2c3c(ccc2n1)NCCC3`, the growth inhibition was 97% (active).

Consider `Cc1[nH]c(C)c(-c2ccc(Oc3ccc(Cl)cc3)c(Cl)c2)c(=O)c1Br`, for which the growth inhibition is 97% (active).

As for `CCN(CC)CCNc1cc(C)nc(/N=C(\N)Nc2ccc(Cl)cc2)n1`, the growth inhibition is 101% (active).

With `CC(C)CNc1nc(N)nc2ccc3c(ccn3CC(C)C)c12`, the growth inhibition is 99% (active).

Take `CCNC(=O)CCc1cccc(Br)c1`: the growth inhibition is 89% (active).
